# IDE inh – human IDE inhibitors in live cells, primary screen, fluorescence polarization, HEK cells, FAbetaB substrate. Insulin-degrading enzyme (Homo sapiens), P14735. FAbetaB cleavage. inhibition, % at 5.59 µM. actives 0.41% (n = 320,000). AID 434962, 2010;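 active means percent inhibition above the average of all tested compounds plus 3 SD, set per screening campaign, cut at about 16% in these data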;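 further: IDE supplied by intact live HEK cells; FP after avidin binding of uncleaved biotin substrate so inhibition keeps polarization high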
# Target sequence (P14735 whole entry, looked up): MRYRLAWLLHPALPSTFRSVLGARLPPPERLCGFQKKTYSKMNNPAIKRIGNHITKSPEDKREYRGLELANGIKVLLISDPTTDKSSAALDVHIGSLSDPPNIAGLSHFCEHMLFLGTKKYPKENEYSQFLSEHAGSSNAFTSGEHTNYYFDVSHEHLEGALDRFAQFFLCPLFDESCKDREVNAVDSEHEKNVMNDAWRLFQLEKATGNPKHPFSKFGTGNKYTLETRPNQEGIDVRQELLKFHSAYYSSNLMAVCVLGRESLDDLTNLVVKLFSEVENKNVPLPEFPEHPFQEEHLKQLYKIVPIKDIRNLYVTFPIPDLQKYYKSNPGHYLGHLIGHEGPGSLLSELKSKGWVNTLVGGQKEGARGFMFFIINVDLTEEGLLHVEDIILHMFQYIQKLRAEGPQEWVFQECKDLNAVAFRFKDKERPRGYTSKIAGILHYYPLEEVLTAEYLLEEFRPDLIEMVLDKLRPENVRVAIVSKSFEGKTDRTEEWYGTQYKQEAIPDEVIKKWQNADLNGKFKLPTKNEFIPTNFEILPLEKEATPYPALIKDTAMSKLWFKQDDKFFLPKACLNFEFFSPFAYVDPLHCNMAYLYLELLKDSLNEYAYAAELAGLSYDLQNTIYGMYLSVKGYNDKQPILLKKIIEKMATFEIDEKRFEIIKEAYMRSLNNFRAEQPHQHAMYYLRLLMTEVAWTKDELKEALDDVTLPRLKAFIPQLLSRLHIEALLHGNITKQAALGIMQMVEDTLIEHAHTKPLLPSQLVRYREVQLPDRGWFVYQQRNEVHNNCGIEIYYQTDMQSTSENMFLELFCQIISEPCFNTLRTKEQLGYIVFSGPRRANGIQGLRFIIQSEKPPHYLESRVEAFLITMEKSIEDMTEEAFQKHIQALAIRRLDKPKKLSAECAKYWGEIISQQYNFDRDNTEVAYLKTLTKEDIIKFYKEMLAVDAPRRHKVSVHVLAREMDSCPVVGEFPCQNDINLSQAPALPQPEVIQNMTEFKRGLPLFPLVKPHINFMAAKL
# RTF Ca sens inh – cardiac RTF calcium sensitivity inhibitors, primary screen, biochemical, IANBD-TnC fluorescence, EC70 calcium. IANBD-labeled cardiac RTF, Ca2+ fluorescence. AID 493244, 2011. inhibition, % at 7.15 µM. actives 0.12% (n = 340,000). Troponin I, cardiac muscle (Homo sapiens) + Troponin T, cardiac muscle (Homo sapiens) + …;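 active means inhibition above the mean inhibition of all tested compounds plus 3 SD, cut at about 17% in these data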;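 further: assay run at fixed EC70 calcium of 1.6 mM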
# cardiac RTF act – cardiac RTF calcium sensitivity activators, primary screen, biochemical, IANBD-TnC fluorescence, EC20 calcium | Troponin I, cardiac muscle (Homo sapiens) + Troponin T, cardiac muscle (Homo sapiens) + … | IANBD-labeled TnC RTF fluorescence at EC20 calcium; 0% EC20 calcium, 100% full calcium | activation, % at 7.2 µM | actives 0.24% (n = 340,000) | AID 493008, 2010;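 active means activation above the mean over all tested compounds plus 3 SD, cut at about 30% in these data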;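 further: rise in fluorescence read as greater calcium sensitivity of cardiac thin filaments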
# IDE act – human IDE activators in live cells, primary screen, fluorescence polarization, HEK cells, FAbeta-B substrate | activation, % at 5.96 µM | AID 493087, 2011 | FAbeta-B cleavage; 0% vehicle, 100% cell-free pure enzyme wells | actives 0.073% (n = 340,000) | Insulin-degrading enzyme (Homo sapiens), P14735;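 active means activation above the mean of all tested compounds plus 3 SD, set per screening campaign, cut at about 17% in these data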
# IDE inh confirm – human IDE inhibitors in live cells, confirmation, fluorescence polarization, HEK cells, FAbetaB substrate | shares compounds with IDE inh | FAbetaB cleavage | actives 51% (n = 1,200) | inhibition, % at 5.59 µM;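 active means mean inhibition across triplicate wells above the cutoff set by the earlier primary insulin-degrading enzyme screen, cut at about 16% in these data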
# HEK cytotox – cytotoxicity in HEK cells, cytotoxicity control for IDE inhibitor project, cell-based, luminescence; actives 28% (n = 1,200); inhibition, % at 5.59 µM; HEK293 cytotoxicity, ATP luminescence; AID 449730, 2010; shares compounds with IDE inh; in the data active means inhibition above about 22%
# Hits are given with their value; – = inactive; · = no result shown. Only some compounds are listed: those with a hit (about 0.71% of all), similar ones and a draw of the others.
SMILES,IDE inh,RTF Ca sens inh,cardiac RTF act,IDE act,IDE inh confirm,HEK cytotox
Cc1ccn2cc(-c3ccc(NC(=O)c4ccco4)cc3)nc2c1,18,–,–,–,–,–
O=C(/C=C/c1ccc([N+](=O)[O-])cc1)Nc1cccc(S(=O)(=O)NC2=NCCCCC2)c1,–,–,–,–,·,·
Nc1c(C=C2C=CC(=O)C=C2)c(=O)nc2sc(CC(=O)N3CCCCC3)nn12,–,–,–,–,·,·
COc1cc(/C=C(\C#N)c2nc3ccccc3o2)ccc1O,88,–,50,–,84,–
OCCc1c[nH]c2ccc(C(F)(F)F)cc12,–,–,–,–,·,·
CCOC1=C/C(=C/c2c(N)n3nc(CC(=O)N4CCCC4)sc3nc2=O)C=CC1=O,30,–,–,–,39,–
Cc1ccc(N2C(=O)c3cccc4c(C(=O)O)ccc(c34)C2=O)cc1,–,·,·,·,·,·
COc1cc(/C=C2\SC(=S)N(NS(=O)(=O)c3ccccc3)C2=O)ccc1O,74,–,–,–,161,–
CCC(=O)C1CCCN(C(=O)CCc2nnc(-c3ccc(C(C)=O)s3)o2)C1 (configuration not stated),–,–,–,–,·,·
Cc1cccc(NC(=O)c2cc(-c3ccc(C)c(C)c3O)n[nH]2)c1,·,–,–,–,·,·
NS(=O)(=O)c1ccc(CNc2ccc3ccccc3n2)cc1,–,–,–,–,·,·
Cc1nc(-c2ccc(NC(=O)c3ccco3)cc2)cs1,–,–,–,–,·,·
CC1(C)NC(=O)N(CC(=O)N2CCN(S(=O)(=O)c3ccccc3C(F)(F)F)CC2)C1=O,–,–,–,–,·,·
O=C(O)c1c(C(=O)O)c(-c2ccc(F)cc2)n2c1CCC2,–,–,–,–,·,·
C/C(=N/NC(=O)CN1CCN(Cc2ccccc2Cl)CC1)c1ccncc1,24,–,–,–,–,–
CCN=C1S/C(=C\c2cc(OCC)c(O)cc2Br)C(=O)N1CC,17,–,–,–,22,23
O=C(COC(=O)c1ccccc1O)Nc1cccnc1Cl,–,–,–,–,·,·
COc1ccc(/C=C2/SC(=S)N(CC(=O)O)C2=O)cc1OCc1ccc(Cl)cc1,–,–,–,–,·,·
CC(=O)c1ccc(S(=O)(=O)Nc2ccc3c(c2)OCO3)cc1,–,–,–,–,·,·
CCOC(=O)c1c(C)[nH]c(C(=O)COC(=O)CNC(=O)c2ccccc2Cl)c1C,17,–,–,–,–,–
CCc1ccc(/C=C/c2c[nH]c3ccccc23)[n+](CC)c1,–,–,–,–,·,·
CC1CCN(c2ccc3c(c2)S(=O)(=O)c2cccc(C(=O)O)c2C3=O)CC1,31.7,–,–,–,47.9,–
O=C(COC(=O)c1nc(Cl)ccc1Cl)NC(=O)c1ccccc1,–,–,–,–,·,·
COc1cc(/C=C2\SC(=S)N(NC(=O)c3ccc(O)c(OC)c3)C2=O)ccc1O,109,–,–,–,89,–
Cc1ccc2c(COC(=O)c3ccc(NC(=O)CC#N)cc3)cc(=O)oc2c1C,–,–,–,–,·,·
SMILES,IDE inh,RTF Ca sens inh,cardiac RTF act,IDE act,IDE inh confirm,HEK cytotox
CCOC(=O)C1(Cc2cccc(F)c2)CCN(C(=O)c2ccoc2C)CC1,–,–,–,–,·,·
O=C(OCCN1C(=O)c2ccccc2C1=O)c1cc(S(=O)(=O)N2CCOCC2)ccc1Cl,–,–,–,–,·,·
COc1cc(/C=C2\SC(=S)N(CC(=O)O)C2=O)ccc1OC(=O)c1ccco1,24,–,–,–,107,–
CCOc1ccc(/C=N/NC(=O)c2nnn(-c3nonc3N)c2-c2ccc(OCC)cc2)cc1,22,–,–,–,–,–
CCC(/C=C1\Sc2ccc(OC)cc2N1CC)=C\c1sc2ccc(OC)cc2[n+]1CCCS(=O)(=O)[O-],–,–,–,–,·,·
N#Cc1ccc(CSc2nnc(-c3cccnc3)n2-c2ccccc2)cc1,18.9,–,–,–,–,28.5
CC(=O)Nc1cc(O)cc(O)c1,–,–,–,–,·,·
COc1ccc(NC(=O)c2sc3nc(-c4cccnc4)ccc3c2N)cc1OC,19,–,–,–,–,–
COC(=O)c1c(NS(=O)(=O)c2cccs2)sc2c1CCCC2,18,–,–,–,–,–
COc1ccc(Nc2nccc(N(C)C)c2C#N)cc1,–,·,·,·,·,·
CCN(CC)c1ccc(C=C(c2nnnn2-c2ccccc2)c2nnnn2-c2ccccc2)cc1,32,–,–,–,30,–
CCc1nnc(/N=C/c2c(O)n(-c3ccc(Cl)cn3)c(=O)c3ccccc23)s1,17,–,–,–,–,–
O=C(NCc1ccc2c(c1)OCO2)C1CCC(=O)N1C1CCCCC1 (configuration not stated),–,–,–,–,·,·
CC(C)c1ccc(CCNC(=O)c2cccc(S(=O)(=O)N3CCN(C)CC3)c2)cc1,–,–,–,–,·,·
COCCCNC(=O)C(=O)NCC1CCCN1S(=O)(=O)c1cccs1 (configuration not stated),–,–,–,–,·,·
N#C/C(=C\c1ccc(O)cc1)c1nc2ccccc2o1,43,–,–,–,119,–
CCOc1cc(/C=C2\SC(=S)N(C(C(=O)O)c3ccccc3)C2=O)ccc1O (configuration not stated),67.8,–,–,–,139.8,–
CN1C(=O)c2cccc3c(N(C)C)ccc(c23)C1=O,46,–,–,–,52,–
Oc1[nH]c2ccccc2c1N=Nc1ccccc1,–,–,–,–,·,·
COc1ccc2cc(/C=C3\SC(=S)NC3=O)c(N3CCOCC3)nc2c1,–,–,–,–,·,·
O=[N+]([O-])c1ccc(N2CCN(c3ccccn3)CC2)c(Cl)c1,–,–,–,–,·,·
CC(C)CCNC(=O)c1ccc(-n2cnc3cccnc32)cc1,–,–,–,–,·,·
O=C(OCCN1C(=O)c2cccc3c(N4CCOCC4)ccc(c23)C1=O)c1cccc(Cl)c1,91,·,·,·,81,38
COc1cc2[nH]c3c(N4CCN(c5ccc(Cl)cc5)CC4)ncnc3c2cc1OC,52,–,–,–,27,38
CN(C)c1ccc(/C=C/C(=O)c2ccc3c(c2)OCO3)cc1,73,–,92,–,119,–

# Screens: PubChem BioAssay, The Scripps Research Institute Molecular Screening Center
